# Source: PubChem BioAssay (NCATS)
# “And” between values parts separate entries of the source, which are not always exact repeats. Equal values may be shown once. Inconclusive results are not listed. Where a call stands in place of a potency, no number is given. The source made the active and inactive calls. Calls come from the whole dose curve; as a rule, active = well fitted curve in the direction sought with a large enough effect; inconclusive = small, poorly fitted or top-dose-only effect, or another doubt; inactive = no such curve, though single readings can be large; an effect the other way counts as inactive or inconclusive.
# Biological target: Papain (Carica papaya) (UniProt P00784)
# Sequence (P00784 whole entry, looked up): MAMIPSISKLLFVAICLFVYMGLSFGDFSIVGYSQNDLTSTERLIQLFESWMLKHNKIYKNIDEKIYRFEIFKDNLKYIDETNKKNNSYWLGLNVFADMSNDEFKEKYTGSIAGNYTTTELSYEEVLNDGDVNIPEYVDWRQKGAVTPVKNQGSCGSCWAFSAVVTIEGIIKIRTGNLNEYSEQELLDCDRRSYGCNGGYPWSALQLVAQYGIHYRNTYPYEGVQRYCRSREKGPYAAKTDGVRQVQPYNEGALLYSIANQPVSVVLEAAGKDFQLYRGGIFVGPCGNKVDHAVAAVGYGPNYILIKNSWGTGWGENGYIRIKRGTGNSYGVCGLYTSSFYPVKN
# Assay: Primary qHTS assay for inhibitors of the protease papain (AID 1645873);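 note: papain turnover of Z-FR-AMC read as the AMC fluorescence gain over 10 min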
# Settings: papain Z-FR-AMC cleavage, AMC fluorescence; series mostly up to 49.8 µM
# Potency is the fitted concentration of half-maximal effect.
row,SMILES,Potency
1,Nc1cc2c(ncn2CCOCP(=O)(O)O)c(=O)[nH]1,inactive
2,CCn1cnc2c(Nc3cccc(Cl)c3)nc(N[C@@H]3CCCC[C@@H]3N)nc21,inactive
3,CC1(C(=O)O)C2CCC(O2)C1(C)C(=O)O (configuration not stated),inactive
4,CCCN1CCc2cccc3c2[C@H]1Cc1ccc(O)c(O)c1-3,inactive
5,O=C(NC1CN2CCC1CC2)c1cc2ccoc2cn1 (configuration not stated),inactive
6,O=c1ccc2[nH]cc(C3=CCNCC3)c2[nH]1,25.1 µM (active)

# System: not listed separately
# Assay: Primary qHTS for inhibitors of nuclear receptor binding SET domain protein 2 (NSD2) in an isogenic RCH-ACV NSD2 p.E1099K mutant (9B) (AID 1645876); note: nearly all actives have a fitted effect of over 70% in size
# Settings: RCH-ACV (leukaemia line) NSD2 E1099K (9B) viability, CellTiter-Glo, 72 h; series mostly up to 44.9 µM
SMILES,outcome,Potency
CCCCCCn1c(=O)c(C(=O)Nc2ccc(C(=O)OCCC)cc2)c(O)c2ccccc21,inactive [at 9.23 µM],
OCCCCC#Cc1cncc(OC[C@@H]2CCN2)c1,,inactive
Cc1cc(C(=O)CN2CCCC2)c(C)n1-c1ccc(F)cc1,,inactive
CCc1c(C(=O)C(N)=O)c2c(OCC(=O)OC)cccc2n1Cc1ccccc1,,inactive
C[CH2][Hg][S]c1ccccc1C(=O)O,,668 nM (active)
CN(C(=O)Cc1ccccc1)C(CN1CCCC1)c1ccccc1 (configuration not stated),,inactive
CCc1[nH]c2ccc(OC)cc2c1CCN(C)C,,inactive
Cc1cn(C[C@H](N)C(=O)O)c(=O)n(Cc2cc(-c3ccccc3)sc2C(=O)O)c1=O,,inactive
CCOc1ccccc1-n1c(C(C)N2CCN(C(=O)COc3ccc(Cl)cc3)CC2)nc2ccccc2c1=O (configuration not stated),,916 nM (active) and 662 nM (active)
CC(C)[C@@H](CN1CC[C@@](C)(c2cccc(O)c2)[C@@H](C)C1)NC(=O)[C@H]1Cc2ccc(O)cc2CN1,,18300 nM (active)
CC(N)Cc1c[nH]c2ccccc12 (configuration not stated),,inactive
